Measured values from article PMC8769072, “Proteome‐scale mapping of binding sites in the unstructured regions of the human proteome” (Molecular Systems Biology, 2022).

molecular target: YES1 90-152, P07947
Sequence (P07947 90-152): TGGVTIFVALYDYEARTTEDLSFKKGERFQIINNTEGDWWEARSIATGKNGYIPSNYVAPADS

Selected by phage display, active:
LPSAESLSRRPLPALP [EFS, O43281] confidence 3
TFRWTSLTRELPPPPP [KMT2B, Q9UMN6] confidence 2
PTPSSPLPSVPVSVPA [PLEKHN1, Q494U1] confidence 3
NLEVKSLRALPATPAL [PDE4DIP, Q5VU43] confidence 2
LQRTLPSVPPDTKLSK [TCF24, Q7RTU0] confidence 2
PLPPPPPLPKIQPLEP [ZBTB21, Q9ULJ3] confidence 2
IQSIPLPPTTHTRLPA [TSHZ1, Q6ZSZ6] confidence 2
ELPLLPPPPSLPTIGA [SETD5, Q9C0A6] confidence 3
SRALPATPQLPSRSGV [WIPF1, O43516] confidence 3
APTLPLPPPPGFPPLP [SETD1B, Q9UPS6] confidence 3
AAPTLGHRTLPLLPSL [PRRT4, C9JH25] confidence 2
AAVGVSKPLPSVPPSI [MADD, Q8WXG6] confidence 2
QPLPPAPTSVPPAAFP [PER1, O15534] confidence 2
NQQKALPPPPASIPPP [FMN1, Q68DA7] confidence 2
TSTLPPLPLPPLLPGD [CDK12, Q9NYV4] confidence 3
LPSLPLEPSLLSGVVQ [LRP10, Q7Z4F1] confidence 2
DKTSSIQSRPLPSPPK [BCAR1, P56945] confidence 2
QLGDLPPKPQLSDLPP [ASAP1, Q9ULH1] confidence 2
LPPPPPPDRPYSVGAE [CBL, P22681] confidence 4
QQQQQQLPALPPTPQQ [R3HDM2, Q9Y2K5] confidence 2
TKTPPRDLPTIPGVTS [EIF4EBP1, Q13541] confidence 3
FAGLPLPLPPTSQGLS [PROSER1, Q86XN7] confidence 3
RLSLEGLPSLPSMHEY [IRS2, Q9Y4H2] confidence 3
TLTDLPLLPGVPMAGD [LRRC46, Q96FV0] confidence 2
QPAVFPPSFRELPPPP [IFT52, Q9Y366] confidence 4
KDRPLPPAPLSPAPGP [MAP1A, P78559] confidence 3
TVELEEKRFRTLPLVP [ELL3, Q9HB65] confidence 3
LPLPPLPGAGIPPPPP [FMN2, Q9NZ56] confidence 2
PGRGLPQLPSSAYSVD [ST5, P78524] confidence 4
PQKEGERALPSIPKLA [PTK2, Q05397] confidence 3
SERELPQPPPLLSPQN [SAMD11, Q96NU1] confidence 4
TAGPGRPLPQRPMPDQ [ZFHX2, Q9C0A1] confidence 2

molecular target: ZMYND11 480-602, Q15326
Sequence (Q15326 480-602): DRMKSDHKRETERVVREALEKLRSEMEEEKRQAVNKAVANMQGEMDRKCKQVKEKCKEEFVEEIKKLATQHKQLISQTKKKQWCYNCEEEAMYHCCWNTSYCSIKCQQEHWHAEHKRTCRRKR

Selected by phage display, active:
SAISEVTQPPSYEDAV [MYOCD, Q8IZQ8] confidence 3
EGIPVLEAQNGKLEVV [ATAD2B, Q9ULI0] confidence 2
FERENEGMPSLIAESN [ARID4A, P29374] confidence 2
ELEMPVLKSSLALGLE [PPP1R35, Q8TAP8] confidence 4
QQTPPKLTAYLPAMSE [PDPK1, O15530] confidence 2
SPPTLAPATASPPTTA [MLXIPL, Q9NP71] confidence 2
EPEYPREPPRLEPQPY [UBN2, Q6ZU65] confidence 2
SLQNPPVLIAQPDHSY [SEC16A, O15027] confidence 2
QMPRLVAEESNRGSTT [MORC4, Q8TE76] confidence 3
PPMPQLTPQIPLTGFV [ABI1, Q8IZP0] confidence 2
VDFDPSTPPKLMPFSN [LZTS1, Q9Y250] confidence 2
TPPVQGLEPPVLEAME [I3L1I5] confidence 4
SELKTMPNLQPISALP confidence 4
DMPELFPSKTAHVTDQ [ETAA1, Q9NY74] confidence 2
DSRDQMPVLEKAIDLP confidence 2
QLLMPTLESETEAAVP [PPRC1, Q5VV67] confidence 4
EQALPPHLEPAWPQGL [HOMEZ, Q8IX15] confidence 4
MPELERSQYPMEWGKT [SGMS1, Q86VZ5] confidence 2
LISDLDEGPPVLTPVE [ZHX1, Q9UKY1] confidence 4
DSINPPALVHVHMQGQ [ZSCAN4, Q8NAM6] confidence 3
MPNLARMPSTTAISSN [SLAIN1, Q8ND83] confidence 2
ENPPSYYSIFNYGRTP [TMEM171, Q8WVE6] confidence 3
VPVLEPQLPGSVFDPI [BRD4, O60885] confidence 2
QGSGPGEVLPPLLQLE [AATK, Q6ZMQ8] confidence 2
GMLEMPDLRDGSNVIV [DSG1, Q02413] confidence 3
NESENSRSMPKLEIFE [ZNF165, P49910] confidence 3
EEETKEMPKLQAELAD [ZBTB38, Q8NAP3] confidence 4
MPQLDAAGDRLELRSE [C2orf81, A6NN90] confidence 2
SMHRDGPPLLENAHSS [SOS1, Q07889] confidence 2
HSTGEQPPQLSLATRV [LPIN1, Q14693] confidence 3
